From PubChem BioAssay (NCI)
About 79,000 compounds went through this panel and 15% of them were active in at least one assay; those are over-represented in the sample as a whole. Activity calls are given as the source filed them. Cut-off read from the data, not from the text of the source: active = growth inhibition above about 70%; inactive = the rest.

Assays:
[1] = NCI Yeast Anticancer Drug Screen. Data for the rad52 strain (AID 147);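 note: 0% = growth of vehicle-treated control cultures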; conditions: S. cerevisiae rad52 mutant growth inhibition, hits give high values
Summary of the method: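 Inhibition of yeast growth, referenced to vehicle controls, was the measured output for a strain with defective DNA damage repair.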

[2] = NCI Yeast Anticancer Drug Screen. Data for the wt1 strain (AID 149);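 note: 0% = growth of vehicle-treated wt1 cultures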; conditions: S. cerevisiae wt1 strain (SPY 50644) growth inhibition, hits give high values
Summary of the method: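 Growth inhibition read against vehicle controls after compound exposure of the wt1 yeast strain.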

[3] = NCI Yeast Anticancer Drug Screen. Data for the rad50EPP+ strain (AID 151);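 note: 0% = growth of vehicle-treated control cultures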; conditions: S. cerevisiae rad50 mutant strain, hits give high values
Summary of the method: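 Genetically defined yeast (rad50EPP+, DNA damage repair alteration) is grown with compound, and inhibition of growth is expressed relative to vehicle-treated controls.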

[4] = NCI Yeast Anticancer Drug Screen. Data for the mgt1 strain (AID 153); conditions: S. cerevisiae mgt1 mutant growth inhibition, hits give high values
Summary of the method: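 In the mgt1 strain, test compounds were added and growth inhibition was determined relative to vehicle-treated controls.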

[5] = NCI Yeast Anticancer Drug Screen. Data for the rad50 strain (AID 155);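 note: 0% = growth of vehicle-only cultures of the same strain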; conditions: S. cerevisiae rad50 strain growth inhibition, hits give high values
Summary of the method: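 Readout: growth inhibition relative to vehicle-treated cultures. Compound exposure was carried out in a genetically defined yeast strain deficient in DNA damage repair.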

[6] = NCI Yeast Anticancer Drug Screen. Data for the mec2-1 strain (AID 157); conditions: S. cerevisiae mec2-1 strain, hits give high values
Summary of the method: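 Each compound was tested on mec2-1 yeast, a strain altered in DNA damage repair or cell cycle control. Growth inhibition is reported relative to vehicle.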

[7] = NCI Yeast Anticancer Drug Screen. Data for the rad14 strain (AID 159);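 note: 0% = growth of vehicle-treated control cultures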; conditions: S. cerevisiae rad14 strain growth inhibition, hits give high values
Summary of the method: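 Growth inhibition vs vehicle controls; genetically altered yeast strain (DNA damage repair defect) treated with test compounds.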

[8] = NCI Yeast Anticancer Drug Screen. Data for the CLN2oe strain (AID 163);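 note: 0% = growth of vehicle-only control cultures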; conditions: S. cerevisiae CLN2oe strain, hits give high values
Summary of the method: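 First, the altered yeast strain was treated with each compound; second, its growth was measured; finally, inhibition was derived by comparison with vehicle controls.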

[9] = NCI Yeast Anticancer Drug Screen. Data for the cln2 rad14 strain (AID 165);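 note: 0% = growth equal to vehicle treated cultures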; conditions: S. cerevisiae cln2 rad14 strain, hits give high values
Summary of the method: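 Test compounds were added to cln2 rad14 yeast cultures; inhibition of growth was then determined by comparison with vehicle treatment.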

[10] = NCI Yeast Anticancer Drug Screen. Data for the bub3 strain (AID 167); conditions: S. cerevisiae bub3 mutant strain, hits give high values
Summary of the method: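 Readout: yeast growth inhibition, expressed relative to vehicle-only wells. The test organism is a mutant strain from a panel with lesions in DNA repair or checkpoint genes.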

[11] = NCI Yeast Anticancer Drug Screen. Data for the mlh1 strain (AID 171);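 note: 0% = growth of vehicle-treated control cultures of the same strain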; conditions: S. cerevisiae mlh1 strain growth inhibition, hits give high values
Summary of the method: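 Inhibition values reflect reduced yeast growth in the presence of compound, referenced to vehicle controls, using a strain chosen for its alteration in DNA repair or cell cycle control.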

[12] = NCI Yeast Anticancer Drug Screen. Data for the sgs1 strain (AID 173);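 note: 0% = growth of vehicle-only control cultures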; conditions: S. cerevisiae sgs1 mutant, hits give high values
Summary of the method: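 Vehicle-treated cultures served as reference for growth inhibition of a yeast strain altered in DNA damage repair or cell cycle control after compound exposure.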

[13] = NCI Yeast Anticancer Drug Screen. Data for the mlh1 rad18 strain (AID 175); conditions: S. cerevisiae mlh1 rad18 strain growth inhibition, hits give high values
Summary of the method: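 Inhibition values reflect reduced growth of mutant yeast versus vehicle-treated controls following compound exposure; the mutations affect DNA damage repair.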

[14] = NCI Yeast Anticancer Drug Screen. Data for the rad18 strain (AID 177); conditions: S. cerevisiae rad18 mutant growth inhibition, hits give high values
Summary of the method: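 Steps: expose repair-mutant yeast to compound; measure growth; express as inhibition relative to vehicle control.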

[15] = at 5.0 µM (retest, dose inferred, filed as 0.5)
[16] = at 50.0 µM (retest, dose inferred, filed as 5.0)

Measured: growth inhibition

CC(=O)Nc1ccc(/C=C/[N+](=O)[O-])cc1
active: [1]; at 100.0 µM 97% | [2]; at 100.0 µM 75% | [3]; at 33.0 µM 72% | [3]; at 100.0 µM 82% | [4]; at 100.0 µM 99% | [5]; at 33.0 µM 91% | [5]; [16] 94% | [5]; at 50.0 µM 85% | [5]; at 100.0 µM 98% | [6]; at 100.0 µM 95% | [7]; at 100.0 µM 99% | [8]; at 100.0 µM 71% | [10]; at 100.0 µM 72% | [11]; at 100.0 µM 96% | [12]; at 100.0 µM 99% | [13]; [16] 91% | [13]; at 50.0 µM 94% | [14]; at 100.0 µM 92%
inactive: [1]; at 1.2 µM 19% | [1]; at 3.7 µM 23% | [1]; at 11.0 µM 43% | [1]; at 33.0 µM 69% | [2]; at 1.2 µM -1% | [2]; at 3.7 µM -3% | [2]; at 11.0 µM -4% | [2]; at 33.0 µM 6% | [3]; at 1.2 µM 22% | [3]; at 3.7 µM 42% | [3]; at 11.0 µM 51% | [4]; at 1.2 µM -2% | [4]; at 3.7 µM -4% | [4]; at 11.0 µM -1% | [4]; at 33.0 µM 20% | [5]; at 1.2 µM 31% | [5]; at 3.7 µM 35% | [5]; [15] -66% | [5]; at 11.0 µM 67% | [6]; at 1.2 µM -1% | [6]; at 3.7 µM -2% | [6]; [15] -42% | [6]; at 11.0 µM 14% | [6]; at 33.0 µM 3% | [6]; [16] 33% | [6]; at 50.0 µM 53.4% | [7]; at 1.2 µM 2% | [7]; at 3.7 µM 11% | [7]; at 11.0 µM 18% | [7]; at 33.0 µM 40% | [8]; at 1.2 µM -3% | [8]; at 3.7 µM -1% | [8]; at 11.0 µM 3% | [8]; at 33.0 µM 10% | [9]; [15] -55% | [9]; [16] -19% | [9]; at 50.0 µM 46.2% | [10]; at 1.2 µM -4% | [10]; at 3.7 µM -5% | [10]; [15] -61% | [10]; at 11.0 µM 1% | [10]; at 33.0 µM 6% | [10]; [16] 43% | [10]; at 50.0 µM 68.8% | [11]; at 1.2 µM -1% | [11]; at 3.7 µM -6% | [11]; at 11.0 µM 1% | [11]; at 33.0 µM 22% | [12]; at 1.2 µM -3% | [12]; at 3.7 µM 11% | [12]; at 11.0 µM 15% | [12]; at 33.0 µM 52% | [13]; [15] -96% | [14]; at 1.2 µM 3% | [14]; at 3.7 µM 6% | [14]; at 11.0 µM 12% | [14]; at 33.0 µM 25%
